mHTT-CaM PPI inh: inhibitors of human mutant huntingtin-calmodulin interaction | AID 1671202 | actives 3.6% (n = 190,000) | inhibition, % at 15 µM | P42858 | AlphaScreen His-mHTT/GST-CaM binding, luminescence;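 note: 0% = both proteins with DMSO and 100% = one protein alone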
Pf apPOL block: Pf-apPOL DNA polymerase inhibition; Recombinant Pf-apPOL, molecular beacon fluorescence, 1.5 h; inhibition, % at 10 µM; actives 0.25% (n = 210,000); AID 1794808
Starred values were filed as active, the others as inactive; x = no result shown; ! = not confirmed by another sample. Many of the other results were omitted from the sample, so hits are more common in it than they were. Cut-off read from the data, not from the text of the source: active = inhibition above about 50%; inactive = the rest.

SMILES	mHTT-CaM PPI inh	Pf apPOL block
N#Cc1ccc(C(=O)Nc2nc3ccc4ccccc4c3s2)cc1	-2	2
Cc1cc(/C=C2\C(=O)NC(=O)N(c3ccccc3)C2=O)c(C)n1-c1cccc([N+](=O)[O-])c1	59*	3
CC(C)CCn1c(=O)c2c(ncn2C(C)C)n(-c2ccccc2Cl)c1=O	12	1
O=[N+]([O-])c1ccc(O)c(/C=C/c2ccc3cccc(O)c3n2)c1	60*	3
O=C(O)c1cccc2c1NC(c1ccc([N+](=O)[O-])cc1)C1CC=CC21 (stereo not drawn)	66*	-5
CCC(=O)Nc1nc(C)c(-c2csc(Nc3ccccc3OC)n2)s1	41	28
Cc1cc(C)c(C(=O)N2CCC(CC(=O)NCc3ccccc3F)CC2)[nH]1	5	-1
Cc1cc(C)c2c(N)c(C(=O)c3ccc(F)cc3)sc2n1	-11	-7
Cc1ccc(C2CC(c3ccccc3F)=NN2C(=O)CN2CCOCC2)c(C)c1 (stereo not drawn)	83*	1
CC(=O)c1nnn(C2CCCCC2)c1NC1CCCCC1	-19	x
COc1ccc(N2C(=O)C3CCCN3C2c2cccc(C)c2)cc1Cl (stereo not drawn)	1	-5
Cc1cc(-c2cc(Cl)ccc2O)n[nH]1	6	-4
Cc1ccc2nc(/C(C#N)=C/C=C/c3ccco3)[nH]c2c1	67*	-7
CCC1Oc2ccccc2C2CC(c3cccs3)=NN12 (stereo not drawn)	75*	3
O=C(c1ccccc1[N+](=O)[O-])N1CCc2ccccc2C1	-6	0
CC(C)(C)NC(=O)C1Cc2ccccc2CN1S(=O)(=O)c1ccc(F)cc1 (stereo not drawn)	-3	0
CCN1CCC2(CC1)N=C(c1ccccc1O)CC(c1ccccc1O)N2 (stereo not drawn)	35	-3
COc1ccc(C2=C/C(=C3/c4ccccc4-c4ncccc43)C(=O)O2)c(OC)c1	22	-5
CCN(CC)c1ccc(Nc2nc(-c3ccc(Cl)c(Cl)c3)cs2)cc1	97*	0
Cc1ccc(O)c(C(=O)CC(=O)c2cccc(F)c2)c1	43	-2
CCOc1ccc(C(=O)N2CCc3cc(OC)c(OC)cc3C2COc2ccccc2OC)cc1 (stereo not drawn)	73*	1
O=C(N/C(=C\c1cccc([N+](=O)[O-])c1)C(=O)N1CCCCCC1)c1cccs1	3	-10
Cc1ccc(NC(=O)N2CCC3(CC2)Nc2cc(F)ccc2-n2cccc23)c(C)c1	40	0
CC(C)NC(=O)c1ccc2ncnc(N3CCCCC3)c2c1	3	-2
NS(=O)(=O)c1ccc(NC(=O)c2ccc(F)cc2)cc1	2	-1
SMILES	mHTT-CaM PPI inh	Pf apPOL block
COc1ccc2c(c1)C1C=CCC1C(c1ccc([N+](=O)[O-])cc1)N2 (stereo not drawn)	95*	4
CCN(CC)CCC(c1cc(OC)c(OC)c(OC)c1)c1c(OC)cc(OC)c2ccc(=O)oc12 (stereo not drawn)	4	-8
CC(C)c1ccc(C2C3=C(CC(C)(C)CC3=O)NC3=C2C(=O)c2ccccc23)cc1 (stereo not drawn)	65*	-5
NC(=O)c1ccc(NC(=O)Cc2cn(Cc3ccc(Cl)cc3)c3ccccc23)cc1	1	-7
COc1ccccc1N1CCN(C(=O)c2nn(-c3ccc(F)cc3)cc2OC)CC1	68*	-9
COc1ccc(N2CC(C(=O)N3CCC(c4noc(-c5ccccc5)n4)CC3)CC2=O)cc1 (stereo not drawn)	-1	0
COc1ccccc1C(NC(=O)C(C)C)c1ccc2cccnc2c1O (stereo not drawn)	99*	-1
O=C(Nc1ccc(-c2nc3ccccc3s2)c(O)c1)c1ccccc1	-13	97*
CC1(C)OC(=O)C(=Cc2ccc(-c3cccc(Cl)c3)o2)C(=O)O1	55*	6
O=c1[nH]c2ccc(Cl)cc2c(-c2ccccc2)c1N1CCN(Cc2ccc3c(c2)OCO3)CC1	100*	-2
Cc1ccc(NC(=O)C2CCCN(c3nccc4sccc34)C2)cc1F (stereo not drawn)	-5	-7
COc1ccc(C=C2Oc3c(ccc4c3CN(Cc3ccncc3)CO4)C2=O)c(OC)c1	49	-26
CCOc1cc(/C=C2/C(=O)N(c3ccccc3)N=C2C)ccc1O	43	8
Cc1ccc(N=C2C(=O)N(CN3CCOCC3)c3ccccc32)cc1	6	-5
COc1ccc(Br)c(/C=C/c2ccc3cccc(O)c3n2)c1	65*	-1
Cc1cc(C=O)c(C)n1-c1ccc(F)c(Cl)c1	13	-7
CCS(=O)(=O)N1CCN(Cc2cccs2)CC1	-2	1
CC1CC(C)CN(C(=O)c2cc(-c3cccnc3)nc3ccccc23)C1 (stereo not drawn)	0	-6
CN(C)Cc1c(O)ccc2c1OC(=Cc1cc(Cl)cc3c1OCOC3)C2=O	13	0
Cc1cc2c(N3CCCC(C(=O)NCc4cccc(Cl)c4)C3)nccc2s1 (stereo not drawn)	22	-5

Compound activity deposited in PubChem BioAssay by University of Kansas High Throughput Screening Laboratory.
